# In paper PMC4336329 (PLoS ONE, 2015):
# The whole screen tested about 310,000 compounds, of which about 14,000 (4.5%) showed an effect of 50% or more. Effects have a minus sign here. The sample holds strong results, similar compounds and a random draw of the others, so the mix is not that of the screen.
# Molecular target: human ether-à-go-go-related gene (hERG) potassium channel (human, UniProt Q12809)
# Experiment: primary screen, population patch clamp on CHO cells stably expressing hERG; higher = less effect of the substance
# 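Further: peak tail current of the secondary pulse compared with the same well before compound.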
# Sequence of human ether-à-go-go-related gene (hERG) potassium channel (Q12809 whole entry, looked up): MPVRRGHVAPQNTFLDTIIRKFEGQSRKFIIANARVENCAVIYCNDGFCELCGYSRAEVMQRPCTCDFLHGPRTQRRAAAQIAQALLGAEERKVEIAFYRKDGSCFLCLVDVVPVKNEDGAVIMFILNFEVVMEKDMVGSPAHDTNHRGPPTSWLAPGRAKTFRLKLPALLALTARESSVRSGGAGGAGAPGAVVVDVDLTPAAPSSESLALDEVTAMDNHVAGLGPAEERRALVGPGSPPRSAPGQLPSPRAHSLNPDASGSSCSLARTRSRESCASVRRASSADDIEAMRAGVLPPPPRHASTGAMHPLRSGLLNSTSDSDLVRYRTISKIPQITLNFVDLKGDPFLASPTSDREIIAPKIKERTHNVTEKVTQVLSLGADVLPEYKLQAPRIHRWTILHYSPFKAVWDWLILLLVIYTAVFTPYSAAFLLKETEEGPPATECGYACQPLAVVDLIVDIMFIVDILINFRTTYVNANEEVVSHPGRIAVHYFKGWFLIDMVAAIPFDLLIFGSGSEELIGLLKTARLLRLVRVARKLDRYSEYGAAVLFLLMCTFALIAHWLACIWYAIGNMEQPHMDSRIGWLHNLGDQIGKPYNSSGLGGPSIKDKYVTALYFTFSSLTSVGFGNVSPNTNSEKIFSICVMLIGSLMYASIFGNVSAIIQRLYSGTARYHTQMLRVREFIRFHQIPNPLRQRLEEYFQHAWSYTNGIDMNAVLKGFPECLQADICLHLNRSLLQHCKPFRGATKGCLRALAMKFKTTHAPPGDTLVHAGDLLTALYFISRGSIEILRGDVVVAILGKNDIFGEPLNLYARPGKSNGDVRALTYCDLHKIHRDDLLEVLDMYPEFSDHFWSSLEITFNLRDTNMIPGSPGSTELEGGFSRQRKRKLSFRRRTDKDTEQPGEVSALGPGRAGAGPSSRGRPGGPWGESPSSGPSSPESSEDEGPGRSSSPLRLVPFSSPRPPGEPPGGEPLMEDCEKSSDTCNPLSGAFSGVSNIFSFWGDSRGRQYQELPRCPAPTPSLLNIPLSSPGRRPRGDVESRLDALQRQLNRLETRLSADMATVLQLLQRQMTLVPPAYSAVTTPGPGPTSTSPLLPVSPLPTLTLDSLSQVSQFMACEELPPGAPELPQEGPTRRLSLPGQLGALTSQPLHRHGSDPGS
row,Structure (SMILES),"hERG current change (%, negative = inhibition) at 10uM"
1,Cc1cc(C)n(C(=O)C2CCCN2S(=O)(=O)c2ccc(Cl)cc2)n1 (centres unmarked),-7.48%
2,CC(C(=O)N1CCc2ccccc21)N1CCN(S(=O)(=O)c2cccs2)CC1 (centres unmarked),-28.8%
3,Cc1ccc(NC(=O)Cn2c(=O)cnc3ccccc32)cc1S(=O)(=O)N1CCCCC1,-50.8%
4,CCCNC(=O)N1CCC(Cc2ccccc2)CC1,16.6%
5,CCN(CC)CCOC(=O)c1ccc(NC(=O)CCNC(=O)Cn2ccc3ccccc3c2=O)cc1,11.8%
6,O=C(c1ccc([N+](=O)[O-])o1)N(Cc1nnc(-c2ccccc2Cl)o1)C1CC1,-20.9%
7,O=C(NC1CCN(C(=S)Nc2ccccc2Cl)CC1)C1CCCCC1,14%
8,O=C(N/C(=C/C=C\c1ccccc1)C(=O)N1CCOCC1)c1ccc(Br)cc1,-64.1%
9,CCCCCn1c(=O)c(C(=O)c2ccccc2)nc2ccccc21,-77.6%
10,O=C(Nc1cccc(F)c1)C1CCN(C(=O)c2ccc(Cl)cc2)CC1,-49.4%
11,COc1ccc(C(O)Cn2c(=N)n(CCCN(C)C)c3ccccc32)cc1.Cl (centres unmarked),-13%
12,COc1cc(C2NC(=O)NC(C)=C2[N+](=O)[O-])cc(OC)c1OC (centres unmarked),9.03%
13,Clc1ccc(-n2ncc3c(NCCN4CCOCC4)ncnc32)cc1,-34.7%
14,CC(=O)Nc1ccc(S(=O)(=O)N2CCN(S(=O)(=O)c3ccccc3)CC2)cc1,11.7%
15,COc1ccc([N+](=O)[O-])cc1NC(=O)CCCOc1ccccc1,21.6%
16,CCN(Cc1ccc2c(c1)OCO2)C(=O)CSc1nc(C)nc2sc(C)c(C)c12,-5.76%
17,CCN(CC)N=Nc1cccc(NC(C)=O)c1,0.363%
18,O=C(NCc1ccncc1)C(=O)C1C(=O)Nc2ccccc21 (centres unmarked),11.6%
19,CN(Cc1ccc(Br)cc1)C(=O)CCN1C(=O)c2cccc([N+](=O)[O-])c2C1=O,21.8%
20,CCC(C(=O)NCc1ccco1)n1nc(C)c2c(C)n(-c3ccc(C)cc3)nc2c1=O (centres unmarked),-58.9%
21,CCOc1ccc(NS(=O)(=O)c2ccc(C(=O)N3CCC3)cc2)cc1,-4.09%
22,CCCNC(=O)c1onc(CS(=O)(=O)c2cccc(OC)c2)c1C(=O)NCCC,-12.5%
23,COc1ccc(S(=O)(=O)N(C)c2ccc(C(=O)NCc3ccco3)cc2)cc1OC,-9.43%
24,Cc1[nH]c2ccc(F)cc2c1CCN(Cc1ccncc1)C(=S)Nc1ccc(F)cc1,-38.4%
25,CCN(CC)CCNC(=O)Cn1nc(-c2ccccc2)c2ccccc2c1=O,-31%
26,CC(C)Cc1ccc(CN2CCCC(NC(=O)CCN3CCCCC3=O)C2)cc1 (centres unmarked),-45.3%
27,O=C(Nc1ccc(Cl)c(Cl)c1)N(Cc1cccnc1)Cc1ccco1,-73.7%

row,Structure (SMILES),"hERG current change (%, negative = inhibition) at 10uM"
1,COc1ccc(NC(=O)CN(C)C(=O)C(C)Sc2ccccc2)cc1 (centres unmarked),5.43%
2,COC(=O)COc1coc(CN2CCN(c3cccc(Cl)c3)CC2)cc1=O,-11.4%
3,Cc1ccc(-c2c[n+](CC(=O)Nc3cc(=O)n(C)c(=O)n3C)c3n2CCC3)cc1.[Cl-],-0.179%
4,Cc1cc(OC(=O)CCCNC(=O)OC(C)(C)C)c2c3c(c(=O)oc2c1)CCC3,-9.18%
5,COC(=O)c1cc(S(=O)(=O)NCC2CCN(Cc3ccccc3F)CC2)c[nH]1,-21.4%
6,O=C(O)C(=O)/C(=C\c1ccccc1)c1ccc2ccccc2n1,13.9%
7,COc1cccc(-c2cnc(NCc3cc(Cl)ccc3O)n2C)c1.O=C(O)C(=O)O,-24.1%
8,Cc1cccc(Oc2ccccc2NC(=O)CN2C(=O)NC3(CCCC3)C2=O)c1,-6.76%
9,CCc1nc(OCCN(C)C)c2oc3ccccc3c2n1,-4.1%
10,CCn1c(SCc2nc3ccccc3s2)nnc1-c1ccccc1,-11%
11,COc1ccc(/C=C/C2=CCN(Cc3ccc(OC)cc3)CC2)cc1.Cl,-72.3%
12,Cc1cc(C)nc(NC(=O)c2c(F)c(F)c(F)c(C(=O)Nc3cc(C)cc(C)n3)c2F)c1,-8.14%
13,Cn1c(=O)c2c(nc(CN3CCc4ccccc4C3)n2Cc2ccccc2)n(C)c1=O,-17.5%
14,COc1ccccc1N1CCN(Cc2nc(N)nc(Nc3ccc(C)cc3)n2)CC1,-50.3%
15,CCN(c1ccccc1)S(=O)(=O)c1ccc(C(=O)N(CCCN(C)C)c2nc3c(C)cccc3s2)cc1.Cl,-34.7%
16,Cn1c2ccccc2c2nnc(SCC(=O)Nc3cccc(O)c3)nc21,-45.6%
17,CCOc1ccc2nc(N(CCN(C)C)C(=O)c3ccc4c(c3)CCCC4)sc2c1.Cl,-1.63%
18,Cc1cc(-c2nn(C)c(=O)c3ccccc23)cc(C)c1O,0.868%
19,COc1ccc(NC(=O)CN(C)C(=O)c2cn(-c3ccccc3)nc2-c2cccnc2)cc1,-24.2%
20,O=c1c2ccccc2sc2ccc(NCCCN3CCOCC3)cc12,-54.2%
21,COCCn1c(SCC(=O)N(C)C2CCS(=O)(=O)C2)nc2ccccc2c1=O (centres unmarked),-12.1%
22,CCOC(=O)C1(Cc2cccc(F)c2)CCN(Cc2cn(CC)nc2C)CC1,-38%
23,CCc1cc(Cn2nc(-c3ccccc3)cc2C(=O)NCCOC)on1,-9.96%
24,CCOC(=O)C1CCN(Cc2ccc(F)cc2F)CC1,6.65%
25,Cc1nnc(SCC(=O)Nc2ccc(-c3nc4ccccc4s3)cc2)s1,23.4%
26,O=C(NCCN1CCN(c2ccccc2)CC1)c1cccn2c(=O)c3ccccc3nc12,-63%
27,O=C(OCn1ncc(Br)c(Br)c1=O)c1ccc(F)cc1,-51.4%

row,Structure (SMILES),"hERG current change (%, negative = inhibition) at 10uM"
1,O=C(O)CCN1C(=O)c2ccc(Oc3ccc([N+](=O)[O-])cc3)cc2C1=O,4.85%
2,COC(=O)Cc1cc(=O)n(-c2nc3ccccc3[nH]2)[nH]1,-23.3%
3,CC1CCCN(CCS(=O)(=O)c2ccccc2)C1 (centres unmarked),3.59%
4,O=C(CSc1nc2nccnc2c(=O)n1Cc1cccs1)Nc1ccccc1,-74.9%
5,CCc1ccc(/C=N/NC(=O)C(=O)NCCCN2CCOCC2)cc1,-23.6%
6,Cn1ccnc1SCC(=O)Nc1nc2c(F)c(F)c(F)cc2s1,11.3%
7,Cc1nonc1NC(=O)CSc1nnc(-c2ccoc2C)n1CC(C)C,-17.1%
8,Nc1c(C(=O)NCCN2CCOCC2)c2nc3ccccc3nc2n1-c1ccccc1,-52%
9,Nn1c(CSc2nc3ccccc3o2)nnc1CSc1nc2ccccc2o1,-22.8%
10,Cc1ccc(-n2[nH]c(C)c(/C=N/c3ccccn3)c2=O)cc1,2.58%
11,O=C(C[n+]1ccccc1)N/N=C/c1ccc(C(=O)O)cc1.[Cl-],0.121%
12,CCNc1nc(CSc2ccccc2)nc2sc(C)c(C)c12,1.64%
13,COc1cccc(N2CCN(S(=O)(=O)c3cccc4nsnc34)CC2)c1,-10.6%
14,CC(=O)O[C@H]1CC[C@@]2(C)C(CCC3C2CC[C@]2(C)OC(=O)CCC32)C1 (some centres unmarked),-10.7%
15,COc1ccccc1/C=C/CN1CCCC(CCC(=O)NCc2ccc(F)c(F)c2)C1 (centres unmarked),-70%
16,COc1ccc(C2CN(C)CC2C(=O)c2ccc(C)cc2)cc1Cl (centres unmarked),-63%
17,S=C(Nc1ccc(Br)cc1Cl)NN1CCOCC1,-8.03%
18,COc1ccc(CCNCC(O)COc2cccc(Br)c2)cc1 (centres unmarked),-50%
19,O=C(CNC(=O)Cc1ccc(Cl)cc1)NCC(=O)N1CCCCC1,17.9%
20,CC(C)Cn1c(N)c(C(=O)COC(=O)c2cc(-c3ccccc3)nc3ccccc23)c(=O)n(C)c1=O,-8.18%
21,Cc1ccc2occ(CN3CCN(Cc4ccccc4)CC3)c(=O)c2c1,-45.9%
22,CNS(=O)(=O)c1cccc(C(=O)NCC2(N3CCCCC3)CCCCC2)c1,-18.3%
23,COc1cc(NC(=O)Cn2nc(C(F)(F)F)c(Br)c2C)cc([N+](=O)[O-])c1,27.7%
24,c1coc(CN=C2NC(=NCc3ccco3)c3ccccc32)c1,-66.4%
25,COCCCn1c(-c2cccc(Cl)c2)nc2c1c(=O)[nH]c(=O)n2Cc1ccccc1,-0.77%
26,COCCn1c(C(C)C)nc2ccccc21,4.45%
